51 compounds from PubChem BioAssay AID504834 (National Center for Advancing Translational Sciences (NCATS), 2011) can be followed below.

SMILES strings stand for the structures. Among all 320,000 compounds or so, about 22,000 (6.9%) were called active. Another 27% or so got no clear call; they are omitted. What follows is part of a selection rich in actives, with near analogues and random picks from the rest. Values without a mark were called inactive. The call rests on the fitted dose curve; in most records, active means well fitted inhibition curve with a large enough effect; inconclusive means small, poorly fitted or top-dose-only effect, or another doubt; inactive means no such curve, though single readings can be large or run the other way.
On the % scale 0 is the no-effect control and ±100 the full control effect; potency means the concentration at half of the fitted maximal effect.

This experiment is described as follows: Primary qHTS for delayed death inhibitors of the malarial parasite plastid, 96 hour incubation. As to conditions: P. falciparum luciferase reporter growth; series mostly up to 28.7 µM; activity change, negative = inhibition: at the top concentration. A digest of the protocol: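 Erythrocytes infected with luciferase-expressing P. falciparum were dispensed at 2% hematocrit and 0.05% parasitemia (final), then incubated with compounds 96 hours at 37 C in 5% CO2. Luminescence after detection reagent addition reported growth.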
Regarding `Cc1ccc(S(=O)(=O)CC(=O)Nc2sc(C)c(C)c2C(N)=O)cc1`, the “activity change, negative = inhibition” value was 1.09%.

As to `CCOC(=O)c1c(NC(=O)NC(C)(C)C)sc2c1CCN(C)C2`, the Potency is 4.15 µM (active).

`COCCCN1C(=O)c2ccc(C(=O)Nc3ccc(OC)cc3OC)cc2C1=O`: the activity change, negative = inhibition was 25.7% [at 5.75 µM].

Regarding `O=C(O)c1cc([N+](=O)[O-])c(Nc2cccc3ccccc23)c([N+](=O)[O-])c1`, the Potency was 3.29 µM (active).

Take `O=C(NCCc1ccccc1)C1CC1`: the “activity change, negative = inhibition” value is 24.6%.

For the compound `COc1cccc(CN(C)CC(=O)NCc2ccccc2Cl)c1OC`, the “activity change, negative = inhibition” value is -23.3%.

Regarding `CCOc1ccc(CNC(=O)CCC(=O)N2CCSc3ccccc32)cc1`, the “activity change, negative = inhibition” value was -23.6%.

Take `COc1ccccc1C1/C(=C(/O)c2ccc(C)cc2)C(=O)C(=O)N1Cc1ccco1` (stereo unspecified): the “activity change, negative = inhibition” value is -16.6%.

For the compound `CCn1c(SCC(=O)NC2CC2)nnc1-c1ccccn1`, the “activity change, negative = inhibition” value is 1.07%.

For `CS(=O)(=O)c1ccc2nc(NC(=O)c3ccc(N4CCCC4=O)cc3)sc2c1`, the “activity change, negative = inhibition” value is 5.19%.

`Cc1cccc[n+]1CC(=O)c1ccccc1`: the “activity change, negative = inhibition” value was 33.3%.

As to `Nc1ccc(Cl)c(S(=O)(=O)Nc2ccccc2Cl)c1`, the “activity change, negative = inhibition” value is 4.92%.

For the compound `Cc1nc2ccccc2n1CC(=O)N/N=C/c1cccs1`, the Potency is 2.33 µM (active).

As for `Cc1ccc(S(=O)(=O)N(CCCN(C)C)Cc2ccc3c(c2)OCO3)cc1`, the “activity change, negative = inhibition” value is 29.2%.

As for `O=S(=O)(Nc1ccc(Cl)cn1)c1cnc(Cl)c(Br)c1`, the “activity change, negative = inhibition” value was -15.1%.

Consider `O=C(NC1CC1)c1cccc(Br)c1`, for which the “activity change, negative = inhibition” value was -3.65%.

`Cc1nc(NC(=O)c2cccc(Cl)c2)sc1-c1csc(Nc2cccc(Cl)c2)n1`: the Potency was 9.28 µM (active).

As for `Cc1cccc(-c2oc3ccc(-c4ccc5c(c4)OCO5)cc3c2C#Cc2cncn2C)c1`, the Potency was 1.17 µM (active).

With `Cc1ccc(N2C(=O)CC(Nc3cccc4ccccc34)C2=O)cc1` (stereo unspecified), the “activity change, negative = inhibition” value was 26.3%.

For `CCOc1ccc(NC(=O)CSc2nncn2C)cc1`, the “activity change, negative = inhibition” value was 30.9%.

Consider `Nc1ccc(C(=O)Nc2ccccc2N)cc1`, for which the “activity change, negative = inhibition” value was 1.66%.

Take `Cc1ccc2cc(C#N)c(NCCNC(=S)NCCCN3CCOCC3)nc2c1`: the “activity change, negative = inhibition” value was 31.8%.

As for `CCOc1cc2[nH]c(=S)n(Cc3ccc(C(=O)N4CCN(C)CC4)cc3)c(=O)c2cc1OCC`, the “activity change, negative = inhibition” value is -8.43%.

Take `Cc1cccc(NC(=O)C(C)N2C(=O)C3C4CC(C(Br)C4Br)C3C2=O)c1` (stereo unspecified): the “activity change, negative = inhibition” value was 104%.

Regarding `O=C(CSc1nnc(-c2ccccc2)o1)N1CCOCC1`, the “activity change, negative = inhibition” value was 16.5%.

Turning to `CCN(CC)c1ccc(NC(=O)CN2C(=O)NC3(CCc4ccccc43)C2=O)cc1` (stereo unspecified), the “activity change, negative = inhibition” value was 29.7%.

Turning to `O=C(Nc1ccc(CN2CCOCC2)cc1)c1cc(Cl)ccc1Cl`, the “activity change, negative = inhibition” value was 64.2%.

Turning to `O=C(NCc1ccco1)c1cccn2c(=O)c3c4c(sc3nc12)CCCC4`, the “activity change, negative = inhibition” value was -0.317%.

`CN(C)CCCN=Cc1c(O)n(Cc2ccco2)c(=O)[nH]c1=O`: the Potency result was “inactive”.

Turning to `COc1ccc(CNC(=O)CN(C(=O)c2csnn2)c2cnc3ccccc3c2)cc1`, the “activity change, negative = inhibition” value is -6.61%.

Take `CCSc1nc2sc3c(c2c(=O)n1-c1ccc(C)cc1)CCN(C)C3`: the Potency is 0.928 µM (active).

Turning to `CCOC(=O)C(C)n1cnc2c(nnn2-c2ccc(F)cc2)c1=O` (stereo unspecified), the “activity change, negative = inhibition” value is 79.2%.

Take `Cc1cc(N2CCN(c3ccc(F)cc3)CC2)n2ncnc2n1`: the “activity change, negative = inhibition” value is 33.7%.

Regarding `COC(=O)c1ccc(N2CCOCC2)c(NC(=O)c2ccc(Br)o2)c1`, the “activity change, negative = inhibition” value is 33.6%.

As to `Cc1c2cnn(-c3ccccc3)c(=O)c2c(C)n1CCCC(=O)N1CCN(C)CC1`, the Potency was 13.1 µM (active).

As for `O=C(Nc1cccc([N+](=O)[O-])c1)c1ccc2c(c1)OCO2`, the “activity change, negative = inhibition” value was 200%.

For `O=CN1CCN(C(=O)c2ccc3c(c2)OCO3)CC1`, the “activity change, negative = inhibition” value is -14%.

With `CCCCNC(=O)CCn1c(=S)[nH]c2cc3c(cc2c1=O)OCO3`, the “activity change, negative = inhibition” value was 139%.

As to `O=C(O)/C=C\C(=O)Nc1ccc(OCc2ccccc2)cc1`, the Potency is 4.15 µM (active).

As to `Cc1ccccc1OCc1nnc(SCC(=O)N2c3ccccc3Sc3ccc(Cl)cc32)o1`, the Potency is 13.1 µM (active).

As to `CC(=O)NC(CC(=O)Nc1nc(-c2ccccc2)c(C(C)=O)s1)c1ccccc1` (stereo unspecified), the “activity change, negative = inhibition” value is 3.68%.

For the compound `O=C(Nc1sc2c(c1C(=O)O)CCC2)c1ccccc1F`, the “activity change, negative = inhibition” value is 1.99%.

For `COc1ccccc1C(=O)NC(CCSC)C(=O)NNC(=O)c1ccccc1C` (stereo unspecified), the “activity change, negative = inhibition” value is 8.05%.

Consider `O=C1c2ccccc2NC(c2ccccc2O)N1NS(=O)(=O)c1ccccc1` (stereo unspecified), for which the “activity change, negative = inhibition” value is 0.813%.

Regarding `COc1ccccc1CNC(=O)Cn1cc2c(n1)CCCC2`, the “activity change, negative = inhibition” value was 8.68%.

`COc1ccc(C(=O)NCC(=O)N/N=C/c2cccnc2)cc1`: the “activity change, negative = inhibition” value is 13.3%.

On to `O=C(/C=C/c1ccc(Cl)c([N+](=O)[O-])c1)c1ccc(O)cc1`, for which the Potency was 9.28 µM (active).

For the compound `CCN(CC)Cc1c(C(=O)N/N=C/c2cccc(OCc3ccc(F)cc3)c2)nnn1-c1nonc1N`, the “activity change, negative = inhibition” value is 7.42%.

Take `O=C(Nc1ccc(Br)cc1)c1cc(S(=O)(=O)Nc2ccccn2)ccc1Cl`: the “activity change, negative = inhibition” value is 9.51%.

In the case of `COc1cc(NS(=O)(=O)c2ccc(NC(=S)NC(=O)c3ccccc3)cc2)nc(OC)n1`, the “activity change, negative = inhibition” value was -7.09%.

Take `Cc1ccc(NS(=O)(=O)c2ccc3c(c2)CC(=O)N3)cc1Cl`: the “activity change, negative = inhibition” value is 14%.
